“And” between values parts separate entries of the source, which are not always exact repeats. Equal entries are not always repeated. About 79,000 compounds went through this panel and 15% of them were active in at least one assay; those are over-represented in the sample as a whole. The source made the active and inactive calls. No stated cut-off is given here; in the data, active means growth inhibition above about 70%; inactive means the rest. Where a SMILES comes first, the peptide text is derived from it. [ ]: non-standard residue; d: D form. ξ: configuration not given here. ξI = CCC(C)C(N)C(=O)O
Assays:
[1] = NCI Yeast Anticancer Drug Screen. Data for the rad50 strain (AID 155);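 further: 0% = growth of vehicle-only cultures of the same strain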; details: S. cerevisiae rad50 strain growth inhibition, active compounds read high
In short: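 Relative growth inhibition (compound vs vehicle) was measured in yeast with a defined repair-gene alteration.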

[2] = NCI Yeast Anticancer Drug Screen. Data for the mec2-1 strain (AID 157); details: S. cerevisiae mec2-1 strain, active compounds read high
In short: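 Mutant yeast (mec2-1) grown with compound; growth inhibition relative to vehicle control reported.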

[3] = NCI Yeast Anticancer Drug Screen. Data for the sgs1 mgt1 strain (AID 161);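 further: 0% = growth of cultures given vehicle only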; details: S. cerevisiae sgs1 mgt1 strain, active compounds read high
In short: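 Compounds are added to genetically altered yeast, and growth is compared with cultures given vehicle alone to give percent inhibition.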

[4] = NCI Yeast Anticancer Drug Screen. Data for the cln2 rad14 strain (AID 165);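 further: 0% = growth equal to vehicle treated cultures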; details: S. cerevisiae cln2 rad14 strain, active compounds read high
In short: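 Readout is yeast growth inhibition versus vehicle-treated controls, using a strain with cln2 and rad14 alterations exposed to compound.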

[5] = NCI Yeast Anticancer Drug Screen. Data for the bub3 strain (AID 167); details: S. cerevisiae bub3 mutant strain, active compounds read high
In short: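 Screening used yeast with an engineered genetic alteration affecting cell cycle control. Compound-exposed cultures were compared with vehicle cultures, and reduced growth was taken as inhibition.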

[6] = NCI Yeast Anticancer Drug Screen. Data for the mlh1 rad18 strain (AID 175); details: S. cerevisiae mlh1 rad18 strain growth inhibition, active compounds read high
In short: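 Genetically defined yeast (DNA repair-deficient) exposed to compounds; growth inhibition determined relative to vehicle.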

[7] = at 5.0 µM (retest, dose inferred, filed as 0.5)
[8] = at 50.0 µM (retest, dose inferred, filed as 5.0)

Measured: growth inhibition

COc1cccc2c1C(=O)c1c(O)c3c(c(O)c1C2=O)C[C@@](O)(C(C)=O)C[C@@H]3OC1CC(N)C(O)C(C)O1 (some centres undefined)
active: [1]; [8] 91% | [2]; [8] 90% | [3]; [8] 93% | [4]; [8] 85% | [5]; [8] 93% | [6]; [8] 88%
inactive: [1]; [7] 32% | [2]; [7] -11% | [3]; [7] 8% | [4]; [7] 23% | [5]; [7] 7% | [6]; [7] 7%

OC1C(O)C(O)C(O)C(O)C1O (centres undefined)
inactive: [5]; at 50.0 µM 0.4% [middle of 5 runs] | [6]; at 50.0 µM 4.3% [middle of 5 runs]

COc1cccc2c1C(=O)c1c(O)c3c(c(O)c1C2=O)CC(O)(C(C)=O)CC3OC1CC(N)C(O)C(C)O1 (centres undefined)
inactive: [1]; [7] 25% | [1]; [8] 40% | [2]; [7] 12% | [2]; [8] 21% | [3]; [7] 20% | [3]; [8] 29% | [4]; [7] 14% | [4]; [8] 9% | [5]; [7] 36% | [5]; [8] 40% | [6]; [7] 23% | [6]; [8] 28%

O=c1c(O)cccc2cc(O)c(O)c(O)c12
active: [1]; [8] 90% and 98% | [1]; at 50.0 µM 89.2% and 90.3% | [3]; [8] 92% and 98% | [3]; at 50.0 µM 89.7% and 91.3% | [4]; [8] 91% and 97% | [4]; at 50.0 µM 85.5% and 87.5% | [5]; [8] 94% and 97% | [5]; at 50.0 µM 87% and 90.2% | [6]; [8] 93% and 97% | [6]; at 50.0 µM 87.2% and 91.1%
inactive: [1]; [7] 9% and 29% | [3]; [7] -4% and 36% | [4]; [7] 12% and 6% | [5]; [7] 5% and 29% | [6]; [7] -4% and 48%

CCC(C)C(NC(=O)CN)C(=O)O (centres undefined) (H-Gly-[ξI]-OH)
inactive: [1]; at 50.0 µM 6.95% [middle of 4 runs] | [2]; at 50.0 µM -3% [middle of 4 runs] | [6]; at 50.0 µM -17.8% [middle of 4 runs]

Cc1cc(C)[nH]c(=O)n1
inactive: [2]; [7] -1% | [2]; [8] 11% | [2]; at 50.0 µM -16.4% and 2.9% | [3]; [7] 2% | [3]; [8] 7% | [3]; at 50.0 µM -9.15% and 22.4% | [4]; [7] 6% | [4]; [8] 13% | [4]; at 50.0 µM -18.1% and 22.9% | [5]; [7] -4% | [5]; [8] -2% | [5]; at 50.0 µM -2.25% and 14.7% | [6]; [7] -2% | [6]; [8] 7% | [6]; at 50.0 µM -14.6% and 45.2%

CCCCCCCN
inactive: [1]; [7] 1% | [1]; at 50.0 µM 50% | [4]; [7] -5% | [4]; [8] 52% | [4]; at 50.0 µM 33.7% | [5]; [7] -2% | [5]; at 50.0 µM 12.1% | [6]; [7] -5% | [6]; at 50.0 µM 48.1%
active: [1]; [8] 89% | [5]; [8] 86% | [6]; [8] 88%

CCOC(=O)c1ccc(NCc2ccc3ccccc3n2)cc1
inactive: [2]; [7] -11% | [2]; [8] 14% | [2]; at 50.0 µM 51.5% | [3]; [7] -28% | [3]; [8] 44% | [4]; [7] -6% | [4]; [8] 4% | [4]; at 50.0 µM 19.1% | [5]; [7] 11% | [5]; [8] 55% | [5]; at 50.0 µM -11.1% | [6]; [7] -2% | [6]; [8] 57%
active: [3]; at 50.0 µM 79.4% | [6]; at 50.0 µM 74.3%

NCCCC(=O)O
inactive: [1]; at 50.0 µM -5.85% [middle of 4 runs] | [4]; at 50.0 µM 6.95% [middle of 4 runs] | [5]; at 50.0 µM -15.2% [middle of 4 runs]

Fc1ccc(NC(=S)SCc2ccc3c(c2)OCO3)cc1
inactive: [1]; [7] 3% | [3]; [7] 3% | [4]; [7] -13% | [5]; [7] -8% | [6]; [7] -4%
active: [1]; [8] 98% | [1]; at 50.0 µM 99% | [3]; [8] 99% | [3]; at 50.0 µM 99.5% | [4]; [8] 95% | [4]; at 50.0 µM 98.5% | [5]; [8] 97% | [5]; at 50.0 µM 98.9% | [6]; [8] 95% | [6]; at 50.0 µM 99.3%

CCOC(CN=c1nc(N(C)C)ss1)OCC
inactive: [2]; [7] -9% | [2]; [8] -12% | [2]; at 50.0 µM -8% | [3]; [7] 11% | [3]; [8] -19% | [3]; at 50.0 µM -3.95% | [4]; [7] -22% | [4]; [8] -24% | [4]; at 50.0 µM 7.85% | [5]; [7] -1% | [5]; [8] -9% | [5]; at 50.0 µM 43.4% | [6]; [7] -5% | [6]; [8] -7% | [6]; at 50.0 µM -15.3%

COC1OC2COC(c3ccccc3)OC2C2OC12 (centres undefined)
inactive: [1]; at 50.0 µM -7.7% [middle of 4 runs] | [2]; at 50.0 µM -2.5% [middle of 4 runs] | [4]; at 50.0 µM 3.15% [middle of 4 runs] | [5]; at 50.0 µM -4.2% [middle of 4 runs] | [6]; at 50.0 µM -12.8% [middle of 4 runs]

Reference: PubChem BioAssay (NCI)
